Measured values reported in article PMC7862700, “An all-to-all approach to the identification of sequence-specific readers for epigenetic DNA modifications on cytosine”.

Columns and labels:
Assay in all cases: DAPPL (digital affinity profiling via proximity ligation, sequencing); 10 mM Tris-HCl pH 7.5, 50 mM NaCl, 1 mM DTT, 4% glycerol, room temperature, 30 min; GST-TFs on glutathione beads, 16-mer random dsDNA library, 0.1% formaldehyde crosslink after washing; high values mean tight binding
Details in all cases: protein: recombinant; tags: N-terminal GST; dsDNA, one strand shown
[1] = target: T1, FLI1 (Homo sapiens, UniProt Q01543 1-452)
T1 sequence: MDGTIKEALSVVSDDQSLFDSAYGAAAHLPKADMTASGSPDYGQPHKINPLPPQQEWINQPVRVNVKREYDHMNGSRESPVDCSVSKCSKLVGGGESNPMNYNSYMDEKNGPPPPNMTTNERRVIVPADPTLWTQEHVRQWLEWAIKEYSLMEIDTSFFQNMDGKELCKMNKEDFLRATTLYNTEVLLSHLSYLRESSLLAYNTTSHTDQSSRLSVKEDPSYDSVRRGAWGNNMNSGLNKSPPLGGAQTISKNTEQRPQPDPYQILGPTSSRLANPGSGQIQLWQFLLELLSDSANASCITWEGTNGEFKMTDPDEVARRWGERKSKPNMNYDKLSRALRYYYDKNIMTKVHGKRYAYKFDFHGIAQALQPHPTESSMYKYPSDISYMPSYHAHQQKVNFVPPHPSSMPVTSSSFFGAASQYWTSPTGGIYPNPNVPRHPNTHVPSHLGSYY
Procedure, shortened: (§1)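 Human transcription factors fused to GST were expressed in yeast, captured on glutathione beads, given DNA barcodes and pooled with a GST-only negative control. Pools were incubated with 200 nmole of a 16-mer random double-stranded DNA library in Tris/NaCl/DTT/glycerol buffer at room temperature for 30 min. They were then washed, crosslinked with 0.1% formaldehyde, proximity-ligated (BsaI/T4 ligase, 1 h, 37 °C), PCR-amplified and sequenced on an Illumina NextSeq500. Binding signal is each 6-mer's read frequency for a factor divided by its frequency for the GST control.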

[2] = target: T2, ELK1 (Homo sapiens, UniProt P19419 1-428)
T2 sequence: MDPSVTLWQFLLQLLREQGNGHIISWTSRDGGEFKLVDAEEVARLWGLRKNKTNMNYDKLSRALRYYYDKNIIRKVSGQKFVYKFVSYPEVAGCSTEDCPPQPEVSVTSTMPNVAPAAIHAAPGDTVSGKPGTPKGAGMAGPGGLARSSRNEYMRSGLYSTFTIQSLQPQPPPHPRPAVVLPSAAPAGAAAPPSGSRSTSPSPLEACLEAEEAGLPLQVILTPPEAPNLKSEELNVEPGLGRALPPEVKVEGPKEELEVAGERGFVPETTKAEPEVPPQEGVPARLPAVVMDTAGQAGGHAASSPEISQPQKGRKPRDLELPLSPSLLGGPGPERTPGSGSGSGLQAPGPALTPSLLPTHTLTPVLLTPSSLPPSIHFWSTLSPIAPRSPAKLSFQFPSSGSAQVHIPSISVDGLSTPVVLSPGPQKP
Procedure, shortened: as §1

[3] = target: T3, GABPA (Homo sapiens, UniProt Q06546 1-454)
T3 sequence: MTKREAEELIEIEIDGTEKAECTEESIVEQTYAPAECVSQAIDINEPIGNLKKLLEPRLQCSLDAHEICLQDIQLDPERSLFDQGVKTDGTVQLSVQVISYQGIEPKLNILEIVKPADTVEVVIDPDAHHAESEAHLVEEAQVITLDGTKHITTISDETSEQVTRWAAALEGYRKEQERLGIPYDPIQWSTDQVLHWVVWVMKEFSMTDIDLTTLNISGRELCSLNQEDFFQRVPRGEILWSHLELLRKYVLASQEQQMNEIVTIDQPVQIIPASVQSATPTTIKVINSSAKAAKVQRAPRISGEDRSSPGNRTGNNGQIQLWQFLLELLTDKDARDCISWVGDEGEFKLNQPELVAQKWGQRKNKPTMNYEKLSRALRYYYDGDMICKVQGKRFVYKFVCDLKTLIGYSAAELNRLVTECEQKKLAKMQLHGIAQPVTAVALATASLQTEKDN
Procedure, shortened: as §1

[4] = target: T4, ERG (Homo sapiens, UniProt P11308 1-479)
T4 sequence: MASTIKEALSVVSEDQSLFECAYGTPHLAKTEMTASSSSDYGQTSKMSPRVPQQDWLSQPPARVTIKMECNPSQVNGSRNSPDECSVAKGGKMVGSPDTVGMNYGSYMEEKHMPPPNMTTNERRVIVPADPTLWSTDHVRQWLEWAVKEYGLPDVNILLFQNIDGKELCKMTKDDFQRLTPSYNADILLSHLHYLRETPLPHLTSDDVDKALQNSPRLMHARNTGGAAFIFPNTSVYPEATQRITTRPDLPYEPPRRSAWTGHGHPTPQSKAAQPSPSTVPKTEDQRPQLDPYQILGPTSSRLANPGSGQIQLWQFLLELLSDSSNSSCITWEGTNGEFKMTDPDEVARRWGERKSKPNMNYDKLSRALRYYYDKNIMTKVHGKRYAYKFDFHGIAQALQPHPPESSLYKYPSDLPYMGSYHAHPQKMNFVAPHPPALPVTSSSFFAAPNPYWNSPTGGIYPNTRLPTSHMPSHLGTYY
Procedure, shortened: as §1

[5] = target: ELF1 (Homo sapiens, UniProt P32519 1-619)
Procedure, shortened: as §1

[6] = target: T5, EHF (Homo sapiens, UniProt Q9NZC4 1-300)
T5 sequence: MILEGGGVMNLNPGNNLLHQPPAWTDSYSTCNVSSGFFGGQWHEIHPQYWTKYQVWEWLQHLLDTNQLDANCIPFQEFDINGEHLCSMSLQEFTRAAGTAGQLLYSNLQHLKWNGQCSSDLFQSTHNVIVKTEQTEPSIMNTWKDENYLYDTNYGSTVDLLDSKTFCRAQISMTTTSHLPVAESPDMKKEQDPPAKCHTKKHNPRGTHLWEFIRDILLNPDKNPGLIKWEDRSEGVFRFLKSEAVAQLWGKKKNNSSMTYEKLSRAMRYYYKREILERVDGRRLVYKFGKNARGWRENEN
Procedure, shortened: as §1

[7] = target: SPI1 (Homo sapiens, UniProt P17947 1-270)
Procedure, shortened: as §1

[8] = target: SPIB (Homo sapiens, UniProt Q01892 1-262)
Procedure, shortened: as §1

[9] = target: T6, ELK3 (Homo sapiens, UniProt P41970 1-407)
T6 sequence: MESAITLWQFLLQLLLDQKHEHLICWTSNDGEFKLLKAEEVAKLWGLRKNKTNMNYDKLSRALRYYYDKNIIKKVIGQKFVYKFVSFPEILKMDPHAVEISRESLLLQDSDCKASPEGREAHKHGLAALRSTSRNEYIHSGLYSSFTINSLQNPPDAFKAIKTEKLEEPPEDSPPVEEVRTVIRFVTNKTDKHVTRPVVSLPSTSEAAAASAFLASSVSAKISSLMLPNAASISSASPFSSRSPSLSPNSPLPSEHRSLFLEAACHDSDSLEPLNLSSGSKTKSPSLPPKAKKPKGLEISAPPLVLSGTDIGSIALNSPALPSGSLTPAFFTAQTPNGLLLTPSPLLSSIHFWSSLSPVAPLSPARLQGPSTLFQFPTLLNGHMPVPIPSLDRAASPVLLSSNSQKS
Procedure, shortened: as §1

SPIB, sequence (Q01892 whole entry): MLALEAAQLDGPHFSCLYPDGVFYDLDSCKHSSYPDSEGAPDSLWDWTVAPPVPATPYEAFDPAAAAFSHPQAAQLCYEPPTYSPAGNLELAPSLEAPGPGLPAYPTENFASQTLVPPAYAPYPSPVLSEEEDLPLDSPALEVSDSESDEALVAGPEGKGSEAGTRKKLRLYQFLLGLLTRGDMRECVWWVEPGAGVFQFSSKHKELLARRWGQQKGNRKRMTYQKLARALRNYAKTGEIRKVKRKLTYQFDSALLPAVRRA
ELF1, sequence (P32519 whole entry): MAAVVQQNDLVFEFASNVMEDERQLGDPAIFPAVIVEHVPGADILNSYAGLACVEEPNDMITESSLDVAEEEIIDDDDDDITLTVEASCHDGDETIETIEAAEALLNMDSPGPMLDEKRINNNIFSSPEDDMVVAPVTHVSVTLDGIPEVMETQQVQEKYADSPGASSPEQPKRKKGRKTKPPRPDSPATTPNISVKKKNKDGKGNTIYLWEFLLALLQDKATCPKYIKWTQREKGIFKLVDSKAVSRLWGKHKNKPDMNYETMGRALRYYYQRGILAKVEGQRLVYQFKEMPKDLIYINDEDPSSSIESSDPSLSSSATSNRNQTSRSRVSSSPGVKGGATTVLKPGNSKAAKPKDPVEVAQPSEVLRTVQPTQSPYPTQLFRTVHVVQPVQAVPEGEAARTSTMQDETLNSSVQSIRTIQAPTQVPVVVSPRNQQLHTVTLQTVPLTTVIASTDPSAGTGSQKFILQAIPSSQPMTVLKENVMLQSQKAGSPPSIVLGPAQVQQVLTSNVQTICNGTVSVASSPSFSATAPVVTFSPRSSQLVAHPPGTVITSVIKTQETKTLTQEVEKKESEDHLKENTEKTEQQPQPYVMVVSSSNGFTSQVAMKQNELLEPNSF

| Sequence | binding signal [1] | binding signal [2] | binding signal [3] | binding signal [4] | binding signal [5] | binding signal [6] | binding signal [7] | binding signal [8] | binding signal [9] |
| --- | --- | --- | --- | --- | --- | --- | --- | --- | --- |
| TCGCAC | 1.11 fold enrichment (6-mer frequency, TF over GST control) | 1.1 fold enrichment (6-mer frequency, TF over GST control) | 1.09 fold enrichment (6-mer frequency, TF over GST control) | 1.07 fold enrichment (6-mer frequency, TF over GST control) | 1.13 fold enrichment (6-mer frequency, TF over GST control) | 1.06 fold enrichment (6-mer frequency, TF over GST control) | 1.13 fold enrichment (6-mer frequency, TF over GST control) | 1.02 fold enrichment (6-mer frequency, TF over GST control) | 1.02 fold enrichment (6-mer frequency, TF over GST control) |
| GACTTT | 1.04 fold enrichment (6-mer frequency, TF over GST control) | 1.18 fold enrichment (6-mer frequency, TF over GST control) | 1.17 fold enrichment (6-mer frequency, TF over GST control) | 1.16 fold enrichment (6-mer frequency, TF over GST control) | 1.12 fold enrichment (6-mer frequency, TF over GST control) | 1.07 fold enrichment (6-mer frequency, TF over GST control) | 1.23 fold enrichment (6-mer frequency, TF over GST control) | 1.12 fold enrichment (6-mer frequency, TF over GST control) | 1.12 fold enrichment (6-mer frequency, TF over GST control) |
| ACCTCA | 1.2 fold enrichment (6-mer frequency, TF over GST control) | 1.16 fold enrichment (6-mer frequency, TF over GST control) | 1.29 fold enrichment (6-mer frequency, TF over GST control) | 1.15 fold enrichment (6-mer frequency, TF over GST control) | 1.23 fold enrichment (6-mer frequency, TF over GST control) | 1.28 fold enrichment (6-mer frequency, TF over GST control) | 1.22 fold enrichment (6-mer frequency, TF over GST control) | 1.19 fold enrichment (6-mer frequency, TF over GST control) | 1.19 fold enrichment (6-mer frequency, TF over GST control) |
| CCGCCA | 1.38 fold enrichment (6-mer frequency, TF over GST control) | 1.31 fold enrichment (6-mer frequency, TF over GST control) | 1.29 fold enrichment (6-mer frequency, TF over GST control) | 1.3 fold enrichment (6-mer frequency, TF over GST control) | 1.32 fold enrichment (6-mer frequency, TF over GST control) | 1.37 fold enrichment (6-mer frequency, TF over GST control) | 1.3 fold enrichment (6-mer frequency, TF over GST control) | 1.09 fold enrichment (6-mer frequency, TF over GST control) | 1.34 fold enrichment (6-mer frequency, TF over GST control) |
| ACTGTT | 1.15 fold enrichment (6-mer frequency, TF over GST control) | 1.03 fold enrichment (6-mer frequency, TF over GST control) | 1.23 fold enrichment (6-mer frequency, TF over GST control) | 1.16 fold enrichment (6-mer frequency, TF over GST control) | 1.11 fold enrichment (6-mer frequency, TF over GST control) | 1.13 fold enrichment (6-mer frequency, TF over GST control) | 1.16 fold enrichment (6-mer frequency, TF over GST control) | 1.15 fold enrichment (6-mer frequency, TF over GST control) | 1.18 fold enrichment (6-mer frequency, TF over GST control) |
| TGTGCC | 1.17 fold enrichment (6-mer frequency, TF over GST control) | 1.2 fold enrichment (6-mer frequency, TF over GST control) | 1.07 fold enrichment (6-mer frequency, TF over GST control) | 1.17 fold enrichment (6-mer frequency, TF over GST control) | 1.21 fold enrichment (6-mer frequency, TF over GST control) | 1.02 fold enrichment (6-mer frequency, TF over GST control) | 1.06 fold enrichment (6-mer frequency, TF over GST control) | 1.04 fold enrichment (6-mer frequency, TF over GST control) | 1.3 fold enrichment (6-mer frequency, TF over GST control) |
| GGAATT | 1.14 fold enrichment (6-mer frequency, TF over GST control) | 1.1 fold enrichment (6-mer frequency, TF over GST control) | 1 fold enrichment (6-mer frequency, TF over GST control) | 1.12 fold enrichment (6-mer frequency, TF over GST control) | 1.07 fold enrichment (6-mer frequency, TF over GST control) | 1.24 fold enrichment (6-mer frequency, TF over GST control) | 1.16 fold enrichment (6-mer frequency, TF over GST control) | 1.18 fold enrichment (6-mer frequency, TF over GST control) | 1.24 fold enrichment (6-mer frequency, TF over GST control) |
| ATTTTC | 1.47 fold enrichment (6-mer frequency, TF over GST control) | 1.35 fold enrichment (6-mer frequency, TF over GST control) | 1.46 fold enrichment (6-mer frequency, TF over GST control) | 1.46 fold enrichment (6-mer frequency, TF over GST control) | 1.31 fold enrichment (6-mer frequency, TF over GST control) | 1.49 fold enrichment (6-mer frequency, TF over GST control) | 1.56 fold enrichment (6-mer frequency, TF over GST control) | 1.41 fold enrichment (6-mer frequency, TF over GST control) | 1.31 fold enrichment (6-mer frequency, TF over GST control) |
